Laboratory results taken from the supplement of paper PMC11732987, “Enantioselective OTUD7B fragment discovery through chemoproteomics screening and high-throughput optimisation” (Communications Chemistry, 2025).

How the values were obtained:
Assay in all cases: log2 ratio of Biotin-Ahx-Ub-VS probe labelling (fragment/DMSO); higher = less target engagement (more negative = stronger competition), active = hit call of the paper (q ≤ 0.05, log2 ratio ≤ -1)
Conditions in all cases: compound concentration: 200 uM; treatment time: 3 h
USP42 = molecular target: T1, USP42 (UniProt Q9H9J4)
T1 sequence (whole entry): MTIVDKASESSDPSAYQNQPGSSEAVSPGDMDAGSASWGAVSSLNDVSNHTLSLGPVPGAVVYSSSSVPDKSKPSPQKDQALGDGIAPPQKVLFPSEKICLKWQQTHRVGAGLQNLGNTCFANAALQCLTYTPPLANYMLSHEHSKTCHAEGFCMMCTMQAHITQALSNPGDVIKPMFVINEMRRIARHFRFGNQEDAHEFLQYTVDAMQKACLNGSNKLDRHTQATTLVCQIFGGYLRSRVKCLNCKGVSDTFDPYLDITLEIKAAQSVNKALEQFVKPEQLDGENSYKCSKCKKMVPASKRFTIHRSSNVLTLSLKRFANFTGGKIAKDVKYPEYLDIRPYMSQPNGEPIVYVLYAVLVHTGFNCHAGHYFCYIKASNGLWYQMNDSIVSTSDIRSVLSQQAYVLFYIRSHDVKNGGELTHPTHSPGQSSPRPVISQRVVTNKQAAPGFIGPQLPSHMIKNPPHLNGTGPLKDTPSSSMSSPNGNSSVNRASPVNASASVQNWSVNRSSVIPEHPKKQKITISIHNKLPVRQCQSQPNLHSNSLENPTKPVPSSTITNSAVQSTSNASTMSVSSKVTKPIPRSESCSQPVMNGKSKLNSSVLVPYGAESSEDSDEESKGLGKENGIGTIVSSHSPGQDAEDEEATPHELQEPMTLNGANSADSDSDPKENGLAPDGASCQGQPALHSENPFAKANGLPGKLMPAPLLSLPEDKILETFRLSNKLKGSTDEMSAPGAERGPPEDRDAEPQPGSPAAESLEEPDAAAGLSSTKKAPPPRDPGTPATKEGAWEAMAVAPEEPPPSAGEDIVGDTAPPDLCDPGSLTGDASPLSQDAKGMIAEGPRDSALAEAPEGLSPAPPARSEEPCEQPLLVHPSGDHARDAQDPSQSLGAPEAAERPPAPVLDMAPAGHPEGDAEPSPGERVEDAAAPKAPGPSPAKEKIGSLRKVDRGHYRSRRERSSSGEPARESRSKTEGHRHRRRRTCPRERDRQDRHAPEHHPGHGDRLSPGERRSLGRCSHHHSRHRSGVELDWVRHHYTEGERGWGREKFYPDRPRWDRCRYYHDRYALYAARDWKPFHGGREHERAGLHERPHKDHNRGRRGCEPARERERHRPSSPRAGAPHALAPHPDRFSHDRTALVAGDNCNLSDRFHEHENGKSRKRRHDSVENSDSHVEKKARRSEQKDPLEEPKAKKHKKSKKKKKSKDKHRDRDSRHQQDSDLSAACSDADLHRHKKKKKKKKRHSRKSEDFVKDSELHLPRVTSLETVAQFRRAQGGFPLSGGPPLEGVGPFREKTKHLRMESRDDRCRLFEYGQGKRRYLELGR
Method in brief: (§1)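 Labelled DUBs from HEK293T lysate were NeutrAvidin-enriched, digested with LysC and trypsin, and run by diaPASEF LC-MS/MS. Before that, each 495 µg sample in Tris/CHAPS/IGEPAL buffer with protease inhibitors was treated in triplicate with fragment at 200 µM or vehicle for 3 h, then with Biotin-Ahx-Ub-VS at 0.5 µM final for 1 h. Values are average log2 ratios of fragment over vehicle by unpaired t-test, based on global-median-normalised Spectronaut label-free quantities from proteins with ≥2 unique peptides.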

USP46 = USP46 (UniProt P62068)
Chain of USP46 (P62068 whole entry): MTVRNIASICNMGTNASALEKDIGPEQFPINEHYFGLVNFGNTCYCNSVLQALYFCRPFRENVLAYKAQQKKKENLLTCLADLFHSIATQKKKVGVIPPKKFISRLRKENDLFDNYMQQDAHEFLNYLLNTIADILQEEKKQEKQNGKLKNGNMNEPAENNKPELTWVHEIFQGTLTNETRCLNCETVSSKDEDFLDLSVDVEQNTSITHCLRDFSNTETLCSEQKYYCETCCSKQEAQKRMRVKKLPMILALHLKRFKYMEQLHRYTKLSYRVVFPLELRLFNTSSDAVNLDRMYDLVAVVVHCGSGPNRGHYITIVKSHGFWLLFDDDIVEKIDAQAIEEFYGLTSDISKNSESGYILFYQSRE
Method in brief: as §1

USP47 = molecular target: T2, USP47 (UniProt Q96K76)
T2 sequence (whole entry): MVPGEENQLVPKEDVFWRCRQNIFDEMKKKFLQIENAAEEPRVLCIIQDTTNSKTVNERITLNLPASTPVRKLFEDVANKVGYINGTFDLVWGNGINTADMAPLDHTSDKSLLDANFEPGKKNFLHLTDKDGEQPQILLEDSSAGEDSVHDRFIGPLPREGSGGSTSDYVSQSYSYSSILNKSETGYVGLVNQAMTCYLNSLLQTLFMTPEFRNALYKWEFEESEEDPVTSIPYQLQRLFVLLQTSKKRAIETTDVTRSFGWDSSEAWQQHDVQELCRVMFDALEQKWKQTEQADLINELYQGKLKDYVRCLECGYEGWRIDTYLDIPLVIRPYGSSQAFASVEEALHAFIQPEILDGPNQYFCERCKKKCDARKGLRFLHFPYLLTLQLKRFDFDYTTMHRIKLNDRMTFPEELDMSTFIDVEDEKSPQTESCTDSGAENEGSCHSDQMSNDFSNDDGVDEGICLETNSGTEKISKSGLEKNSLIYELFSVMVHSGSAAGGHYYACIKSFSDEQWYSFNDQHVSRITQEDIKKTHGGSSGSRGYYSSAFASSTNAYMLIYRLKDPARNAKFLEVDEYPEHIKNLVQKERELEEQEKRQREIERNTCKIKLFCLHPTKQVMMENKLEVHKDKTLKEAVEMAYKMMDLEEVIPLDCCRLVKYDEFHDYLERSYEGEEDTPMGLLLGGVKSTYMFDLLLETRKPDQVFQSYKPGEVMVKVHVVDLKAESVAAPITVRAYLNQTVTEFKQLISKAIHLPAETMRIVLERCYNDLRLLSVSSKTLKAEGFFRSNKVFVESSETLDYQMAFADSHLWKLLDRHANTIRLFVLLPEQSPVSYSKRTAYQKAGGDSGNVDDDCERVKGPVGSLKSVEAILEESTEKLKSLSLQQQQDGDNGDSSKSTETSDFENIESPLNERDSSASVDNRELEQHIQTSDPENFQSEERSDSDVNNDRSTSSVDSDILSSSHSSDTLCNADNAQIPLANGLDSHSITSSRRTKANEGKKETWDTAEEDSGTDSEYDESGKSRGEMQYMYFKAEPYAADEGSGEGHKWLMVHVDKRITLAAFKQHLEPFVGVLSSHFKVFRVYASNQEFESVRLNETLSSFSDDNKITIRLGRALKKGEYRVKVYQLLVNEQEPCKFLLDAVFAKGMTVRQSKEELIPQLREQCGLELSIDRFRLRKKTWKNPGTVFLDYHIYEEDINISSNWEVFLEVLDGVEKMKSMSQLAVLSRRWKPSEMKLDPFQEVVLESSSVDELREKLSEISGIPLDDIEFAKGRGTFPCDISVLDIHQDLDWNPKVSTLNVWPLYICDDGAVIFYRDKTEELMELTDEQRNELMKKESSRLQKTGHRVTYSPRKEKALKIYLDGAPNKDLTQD
Method in brief: as §1

USP48 = molecular target: T3, USP48 (UniProt Q86UV5)
T3 sequence (whole entry): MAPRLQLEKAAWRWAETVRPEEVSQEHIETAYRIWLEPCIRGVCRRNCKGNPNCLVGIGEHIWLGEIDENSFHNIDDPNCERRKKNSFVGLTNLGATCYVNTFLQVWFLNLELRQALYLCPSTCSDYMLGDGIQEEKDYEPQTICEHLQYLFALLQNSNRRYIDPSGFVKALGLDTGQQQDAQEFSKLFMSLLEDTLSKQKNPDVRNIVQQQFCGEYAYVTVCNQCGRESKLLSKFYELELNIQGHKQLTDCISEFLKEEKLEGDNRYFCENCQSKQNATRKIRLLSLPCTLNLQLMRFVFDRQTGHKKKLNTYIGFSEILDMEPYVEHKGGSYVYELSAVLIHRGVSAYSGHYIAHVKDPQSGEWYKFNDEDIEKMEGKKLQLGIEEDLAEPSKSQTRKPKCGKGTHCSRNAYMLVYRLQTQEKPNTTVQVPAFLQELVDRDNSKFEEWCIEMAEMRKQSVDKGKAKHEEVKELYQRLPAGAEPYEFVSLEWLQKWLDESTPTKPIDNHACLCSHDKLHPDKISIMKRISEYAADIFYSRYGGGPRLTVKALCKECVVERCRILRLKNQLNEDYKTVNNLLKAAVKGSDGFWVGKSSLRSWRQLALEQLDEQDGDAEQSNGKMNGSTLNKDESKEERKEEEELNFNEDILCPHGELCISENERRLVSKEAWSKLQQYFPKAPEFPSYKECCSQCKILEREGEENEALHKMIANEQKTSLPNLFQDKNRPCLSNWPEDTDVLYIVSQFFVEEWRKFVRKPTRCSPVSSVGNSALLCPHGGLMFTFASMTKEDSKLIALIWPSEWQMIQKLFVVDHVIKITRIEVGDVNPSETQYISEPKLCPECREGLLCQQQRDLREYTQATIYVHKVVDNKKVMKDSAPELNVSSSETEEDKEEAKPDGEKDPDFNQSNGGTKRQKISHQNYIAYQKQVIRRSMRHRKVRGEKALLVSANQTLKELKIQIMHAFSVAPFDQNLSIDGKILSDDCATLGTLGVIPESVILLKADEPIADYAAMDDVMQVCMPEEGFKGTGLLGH
Method in brief: as §1

USP5 = molecular target: T4, USP5 (UniProt P45974)
T4 sequence (whole entry): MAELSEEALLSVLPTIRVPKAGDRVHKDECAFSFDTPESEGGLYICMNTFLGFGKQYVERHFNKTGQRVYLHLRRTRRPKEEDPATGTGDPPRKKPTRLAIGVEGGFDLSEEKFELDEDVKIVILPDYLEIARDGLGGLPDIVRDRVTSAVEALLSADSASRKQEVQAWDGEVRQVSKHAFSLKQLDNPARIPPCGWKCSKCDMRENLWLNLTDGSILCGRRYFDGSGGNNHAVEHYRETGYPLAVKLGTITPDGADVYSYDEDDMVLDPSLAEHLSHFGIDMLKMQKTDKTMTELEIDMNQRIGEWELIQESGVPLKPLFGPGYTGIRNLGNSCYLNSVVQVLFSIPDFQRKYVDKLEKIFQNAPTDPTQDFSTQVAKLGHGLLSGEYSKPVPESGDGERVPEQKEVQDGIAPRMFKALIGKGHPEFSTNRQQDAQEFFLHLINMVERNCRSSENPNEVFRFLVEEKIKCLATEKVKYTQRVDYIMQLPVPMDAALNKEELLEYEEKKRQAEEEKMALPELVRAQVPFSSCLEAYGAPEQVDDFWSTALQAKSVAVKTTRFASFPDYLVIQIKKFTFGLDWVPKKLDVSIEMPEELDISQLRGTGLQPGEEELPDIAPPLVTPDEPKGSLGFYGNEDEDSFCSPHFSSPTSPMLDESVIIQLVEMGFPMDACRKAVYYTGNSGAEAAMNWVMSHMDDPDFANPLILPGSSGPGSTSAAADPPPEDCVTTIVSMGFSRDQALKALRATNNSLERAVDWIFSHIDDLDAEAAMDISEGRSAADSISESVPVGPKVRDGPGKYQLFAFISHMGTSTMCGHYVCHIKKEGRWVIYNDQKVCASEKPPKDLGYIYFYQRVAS
Method in brief: as §1

USP54 = USP54 (UniProt Q70EL1)
Chain of USP54 (Q70EL1 whole entry): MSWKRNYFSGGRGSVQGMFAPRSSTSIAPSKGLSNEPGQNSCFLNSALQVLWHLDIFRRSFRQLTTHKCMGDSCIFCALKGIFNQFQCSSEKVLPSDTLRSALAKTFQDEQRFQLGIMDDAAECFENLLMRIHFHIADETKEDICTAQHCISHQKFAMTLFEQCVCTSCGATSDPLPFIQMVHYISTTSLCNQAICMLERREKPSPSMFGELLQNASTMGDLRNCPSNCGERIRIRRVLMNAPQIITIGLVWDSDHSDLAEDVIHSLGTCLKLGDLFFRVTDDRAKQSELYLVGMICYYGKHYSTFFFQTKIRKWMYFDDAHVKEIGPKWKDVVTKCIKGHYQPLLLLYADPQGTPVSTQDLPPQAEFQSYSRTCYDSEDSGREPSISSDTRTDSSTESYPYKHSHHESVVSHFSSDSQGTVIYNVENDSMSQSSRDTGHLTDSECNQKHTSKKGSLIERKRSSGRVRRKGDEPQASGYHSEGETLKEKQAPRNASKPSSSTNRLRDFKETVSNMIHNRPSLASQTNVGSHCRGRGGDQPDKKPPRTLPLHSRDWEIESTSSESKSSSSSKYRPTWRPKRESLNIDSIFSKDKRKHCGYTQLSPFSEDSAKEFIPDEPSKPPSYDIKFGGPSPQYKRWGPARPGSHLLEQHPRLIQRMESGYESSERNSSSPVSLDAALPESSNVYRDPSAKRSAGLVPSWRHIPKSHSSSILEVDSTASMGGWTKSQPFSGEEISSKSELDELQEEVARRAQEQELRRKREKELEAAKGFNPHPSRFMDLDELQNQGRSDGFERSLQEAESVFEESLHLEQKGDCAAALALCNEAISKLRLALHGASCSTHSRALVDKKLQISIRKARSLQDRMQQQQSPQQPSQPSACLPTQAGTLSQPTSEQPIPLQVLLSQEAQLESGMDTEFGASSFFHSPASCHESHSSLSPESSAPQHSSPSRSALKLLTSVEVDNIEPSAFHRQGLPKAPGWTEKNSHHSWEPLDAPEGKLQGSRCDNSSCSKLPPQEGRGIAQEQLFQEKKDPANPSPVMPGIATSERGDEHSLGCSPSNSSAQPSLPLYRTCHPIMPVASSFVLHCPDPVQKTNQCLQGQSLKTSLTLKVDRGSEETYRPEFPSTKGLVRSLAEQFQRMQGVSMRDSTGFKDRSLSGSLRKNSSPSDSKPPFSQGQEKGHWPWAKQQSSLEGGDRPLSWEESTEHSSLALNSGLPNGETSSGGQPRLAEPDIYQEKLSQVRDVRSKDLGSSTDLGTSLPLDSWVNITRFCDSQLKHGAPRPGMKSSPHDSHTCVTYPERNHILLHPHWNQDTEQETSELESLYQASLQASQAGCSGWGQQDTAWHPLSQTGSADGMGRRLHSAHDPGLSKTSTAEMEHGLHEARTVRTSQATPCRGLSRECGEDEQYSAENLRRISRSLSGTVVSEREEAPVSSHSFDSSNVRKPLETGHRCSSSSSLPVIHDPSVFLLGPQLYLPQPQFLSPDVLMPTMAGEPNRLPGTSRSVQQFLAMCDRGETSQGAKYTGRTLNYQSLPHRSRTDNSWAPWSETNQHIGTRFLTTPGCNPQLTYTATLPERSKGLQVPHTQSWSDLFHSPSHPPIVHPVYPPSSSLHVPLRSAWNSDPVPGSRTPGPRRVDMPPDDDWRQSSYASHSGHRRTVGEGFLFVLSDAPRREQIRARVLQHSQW
Method in brief: as §1

USP7 = USP7 (UniProt Q93009)
Chain of USP7 (Q93009 whole entry, looked up): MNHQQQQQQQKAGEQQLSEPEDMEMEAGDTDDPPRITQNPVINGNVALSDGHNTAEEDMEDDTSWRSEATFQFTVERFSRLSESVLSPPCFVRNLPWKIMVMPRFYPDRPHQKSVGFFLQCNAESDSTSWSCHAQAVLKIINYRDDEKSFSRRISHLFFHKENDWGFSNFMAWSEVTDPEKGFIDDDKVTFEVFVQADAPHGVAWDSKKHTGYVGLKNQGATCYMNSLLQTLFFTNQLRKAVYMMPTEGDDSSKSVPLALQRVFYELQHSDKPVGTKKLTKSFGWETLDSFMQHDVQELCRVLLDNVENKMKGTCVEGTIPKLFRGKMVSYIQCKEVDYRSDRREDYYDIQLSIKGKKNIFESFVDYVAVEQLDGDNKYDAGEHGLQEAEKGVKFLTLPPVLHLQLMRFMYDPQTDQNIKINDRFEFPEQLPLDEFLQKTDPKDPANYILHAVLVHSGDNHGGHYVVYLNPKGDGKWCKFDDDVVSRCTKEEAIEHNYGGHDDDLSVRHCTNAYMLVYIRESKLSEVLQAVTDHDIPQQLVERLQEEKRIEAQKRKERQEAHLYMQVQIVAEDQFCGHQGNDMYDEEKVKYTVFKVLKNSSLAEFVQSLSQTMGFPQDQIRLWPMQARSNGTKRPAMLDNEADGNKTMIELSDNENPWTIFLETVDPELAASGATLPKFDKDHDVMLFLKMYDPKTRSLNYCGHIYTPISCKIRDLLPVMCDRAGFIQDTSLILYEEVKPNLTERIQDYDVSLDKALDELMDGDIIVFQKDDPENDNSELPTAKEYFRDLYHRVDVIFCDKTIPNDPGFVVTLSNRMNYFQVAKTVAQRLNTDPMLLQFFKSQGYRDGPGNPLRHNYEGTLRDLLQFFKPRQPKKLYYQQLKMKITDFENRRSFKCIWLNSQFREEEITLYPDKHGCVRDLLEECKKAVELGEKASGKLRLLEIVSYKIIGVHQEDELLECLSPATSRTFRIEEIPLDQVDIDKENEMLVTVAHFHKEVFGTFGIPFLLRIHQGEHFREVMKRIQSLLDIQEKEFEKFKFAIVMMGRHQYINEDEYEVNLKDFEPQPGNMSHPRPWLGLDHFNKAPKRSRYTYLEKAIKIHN
Method in brief: as §1

USP8 = molecular target: T5, USP8 (UniProt P40818)
T5 sequence (whole entry): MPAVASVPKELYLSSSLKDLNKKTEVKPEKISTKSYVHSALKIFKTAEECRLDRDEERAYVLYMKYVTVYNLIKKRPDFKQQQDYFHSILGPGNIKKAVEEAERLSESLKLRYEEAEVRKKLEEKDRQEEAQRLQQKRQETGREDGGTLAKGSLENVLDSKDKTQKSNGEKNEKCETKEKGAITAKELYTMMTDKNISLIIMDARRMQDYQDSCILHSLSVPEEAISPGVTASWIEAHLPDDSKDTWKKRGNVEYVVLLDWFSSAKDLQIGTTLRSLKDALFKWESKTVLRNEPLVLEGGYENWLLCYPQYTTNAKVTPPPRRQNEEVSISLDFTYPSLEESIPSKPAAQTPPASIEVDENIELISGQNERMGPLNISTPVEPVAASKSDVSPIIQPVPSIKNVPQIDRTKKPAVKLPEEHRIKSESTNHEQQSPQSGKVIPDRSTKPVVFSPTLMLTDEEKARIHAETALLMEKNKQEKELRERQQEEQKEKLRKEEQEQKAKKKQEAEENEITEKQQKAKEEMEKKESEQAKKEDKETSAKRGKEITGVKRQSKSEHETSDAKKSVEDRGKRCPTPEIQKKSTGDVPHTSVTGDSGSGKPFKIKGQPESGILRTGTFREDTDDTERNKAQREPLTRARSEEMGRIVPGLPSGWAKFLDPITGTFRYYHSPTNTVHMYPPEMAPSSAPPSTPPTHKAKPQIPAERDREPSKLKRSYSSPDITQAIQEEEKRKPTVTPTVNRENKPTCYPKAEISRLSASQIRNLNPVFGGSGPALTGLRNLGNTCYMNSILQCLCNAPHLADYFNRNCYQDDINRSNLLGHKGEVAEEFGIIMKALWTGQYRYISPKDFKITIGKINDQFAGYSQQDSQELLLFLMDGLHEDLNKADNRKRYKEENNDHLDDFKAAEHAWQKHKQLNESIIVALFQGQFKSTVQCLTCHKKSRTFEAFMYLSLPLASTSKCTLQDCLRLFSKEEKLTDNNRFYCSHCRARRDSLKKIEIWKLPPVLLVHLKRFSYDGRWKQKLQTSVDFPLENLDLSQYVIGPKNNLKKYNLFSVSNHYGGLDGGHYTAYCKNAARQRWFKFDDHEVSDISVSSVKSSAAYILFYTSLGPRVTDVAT
Method in brief: as §1

Measured: log2 ratio of Biotin-Ahx-Ub-VS probe labelling

CCC1c2ccsc2CCN1C(=O)CCl (stereo not drawn)
active: USP7 -1.23
inactive: USP42 0.624 | USP46 -0.333 | USP47 -0.618 | USP48 -0.725 | USP5 -0.159 | USP54 -0.451 | USP8 -0.157
